Inconclusive results are not listed. Entries that show only a call come without a potency. Activity calls are given as the source filed them. Unless noted, the call rests on the fitted dose curve.

Sequence of Thyrotropin receptor (Homo sapiens) (P16473 whole entry, looked up): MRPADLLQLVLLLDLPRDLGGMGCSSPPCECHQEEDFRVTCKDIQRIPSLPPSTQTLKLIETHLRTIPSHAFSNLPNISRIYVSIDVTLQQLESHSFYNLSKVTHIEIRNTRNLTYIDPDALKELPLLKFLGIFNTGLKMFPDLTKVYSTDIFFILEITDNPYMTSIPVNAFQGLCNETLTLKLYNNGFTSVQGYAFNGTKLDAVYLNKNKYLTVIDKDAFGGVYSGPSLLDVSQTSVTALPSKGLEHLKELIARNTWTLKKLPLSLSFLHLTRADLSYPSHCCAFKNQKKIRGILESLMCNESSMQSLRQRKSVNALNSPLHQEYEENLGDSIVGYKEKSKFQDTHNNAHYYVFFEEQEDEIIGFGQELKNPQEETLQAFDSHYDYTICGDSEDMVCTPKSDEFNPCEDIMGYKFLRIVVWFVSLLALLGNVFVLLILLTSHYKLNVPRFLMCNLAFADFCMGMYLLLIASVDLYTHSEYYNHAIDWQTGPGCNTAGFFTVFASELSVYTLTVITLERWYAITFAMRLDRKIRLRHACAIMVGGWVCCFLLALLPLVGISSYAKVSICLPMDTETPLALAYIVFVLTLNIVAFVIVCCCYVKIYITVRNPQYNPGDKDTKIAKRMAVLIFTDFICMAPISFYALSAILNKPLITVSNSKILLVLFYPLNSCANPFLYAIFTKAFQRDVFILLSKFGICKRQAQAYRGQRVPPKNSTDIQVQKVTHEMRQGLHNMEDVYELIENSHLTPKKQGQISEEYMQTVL

The target in the first experiment is Estrogen receptor (Homo sapiens) (UniProt P03372). As to the kind of experiment: qHTS assay to identify small molecule agonists of the estrogen receptor alpha (ER-alpha) signaling pathway in the presence of an antagonist (AID 1259383). Further: top concentration of the series differs between compounds; nearly all actives have a fitted effect of over 15% in size. The settings on record: VM7Luc4E2 cells, ERE-luciferase, +ICI-182,780, 22 h; series mostly up to 92.4 µM. Put shortly: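 ER-alpha agonism measured under antagonist challenge: 10.0nM ICI-182,780 (final) plus compound, 15 concentrations, 22hr, VM7Luc4E2 ERE-luciferase cells. Read by luminescence.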
Sequence of Estrogen receptor (Homo sapiens) (P03372 whole entry, looked up): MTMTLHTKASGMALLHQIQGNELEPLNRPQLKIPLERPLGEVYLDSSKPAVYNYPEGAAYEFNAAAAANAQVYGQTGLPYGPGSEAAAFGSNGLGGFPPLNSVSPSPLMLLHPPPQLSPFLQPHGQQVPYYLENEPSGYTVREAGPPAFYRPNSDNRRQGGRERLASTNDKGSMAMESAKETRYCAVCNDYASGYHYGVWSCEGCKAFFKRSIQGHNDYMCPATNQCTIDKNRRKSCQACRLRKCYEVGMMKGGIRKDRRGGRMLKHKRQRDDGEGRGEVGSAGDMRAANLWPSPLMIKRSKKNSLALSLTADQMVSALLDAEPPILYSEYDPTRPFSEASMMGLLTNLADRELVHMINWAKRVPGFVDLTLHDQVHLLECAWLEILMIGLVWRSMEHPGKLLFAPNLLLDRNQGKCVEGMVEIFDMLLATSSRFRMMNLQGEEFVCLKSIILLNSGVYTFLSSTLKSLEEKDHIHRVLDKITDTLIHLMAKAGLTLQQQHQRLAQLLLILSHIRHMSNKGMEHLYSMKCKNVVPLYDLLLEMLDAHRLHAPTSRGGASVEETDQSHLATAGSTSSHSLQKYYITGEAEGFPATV
For orientation: Quantitative high-throughput screening tests each substance at several concentrations.
On to `c1ccc2scnc2c1`, for which the Potency result was “inactive”.

Regarding `COS(C)(=O)=O`, the Potency result was “inactive”.

Take `CCC(O)OC(O)CC` (stereo not drawn): the Potency entry was “inactive”.

As to `O=S(=O)(O)c1ccc2ccccc2c1`, the Potency entry is “inactive”.

Take `CCCCCOC(C)=O`: the Potency entry was “inactive”.

Turning to `CCCCC(CC)COC(=O)CCCCC(=O)OCC(CC)CCCC` (stereo not drawn), the Potency entry is “inactive”.

Regarding `C=C(C)C(=O)O[C@H]1C[C@@H]2CC[C@@]1(C)C2(C)C`, the Potency result was “inactive”.

In the case of `O=C(O)CCCCCCCCCCC(=O)O`, the Potency result was “inactive”.

System in the next experiment: not listed separately
Kind of experiment: qHTS assay to identify small molecule agonists or antagonists of the thyroid stimulating hormone receptor (TSHR) signaling pathway - wild type cell line counter screen (AID 1259384). Conditions: HEK293 wild type, cAMP HTRF counter-screen; series mostly up to 92.4 µM. Put shortly: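 Wild-type HEK293 cells were plated 18 h at 37 C/5% CO2, pin-dosed with compound plus Ro20-1724 medium, held 30 min at room temperature, then given cAMP-d2 and anti-cAMP-cryptate; fluorescence was read after 1 h. Fifteen concentrations, triplicate.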
With `Cc1cccnc1`, the result was inactive.

Regarding `CCCCCCCCCCCCc1ccccc1`, the compound was classed as inactive.

In the case of `CN(C)CCCN`, the call was inactive.

Take `O=c1[nH]nnc2ccccc12`: the compound was called inactive.

On to `COS(C)(=O)=O`, for which the call was inactive.

Consider `O=S1(=O)CC=CC1`, for which the result was inactive.

On to `CCC(O)OC(O)CC` (stereo not drawn), for which the call was inactive.

Turning to `CCN(CC)c1ccc(C(=O)c2ccccc2C(=O)O)c(O)c1`, the call was inactive.

For the compound `O=S(=O)(O)c1ccc2ccccc2c1`, the outcome was inactive.

For the compound `CCCCCCCCCCCCOCCO`, the result was inactive.

In the case of `Fc1ccc(Br)cc1`, the call was inactive.

For the compound `O=C(O)c1cc(C(=O)O)cc(S(=O)(=O)O)c1`, the compound was classed as inactive.

`CCCCCOC(C)=O`: the result was inactive.

In the case of `Oc1cccc2ccccc12`, the result was inactive.

Regarding `CN(C)CCC(c1ccc(Cl)cc1)c1ccccn1` (stereo not drawn), the result was inactive.

With `CC(C)(N)CO`, the result was inactive.

Take `O=C(Oc1ccccc1)c1ccccc1`: the compound was classed as inactive.

In the case of `O=C(O)CCCCCCCCCCC(=O)O`, the compound was called inactive.

For the compound `Cc1cc(C)c(C)cc1C`, the outcome was inactive.

On to `O=C(CC(C(=O)OC1CCCCC1)S(=O)(=O)O)OC1CCCCC1` (stereo not drawn), for which the compound was called inactive.

Turning to `Cc1occc(=O)c1O`, the compound was called inactive.

Regarding `CC(=O)c1ccccc1`, the result was inactive.

In a further experiment the target is Thyrotropin receptor (Homo sapiens) (UniProt P16473). As to the kind of experiment: qHTS assay to identify small molecule antagonists of the thyroid stimulating hormone receptor (TSHR) signaling pathway (AID 1259385). Further: nearly all actives have a fitted effect of over 20% in size. The settings on record: TSHR-HEK293 cAMP HTRF, TSH-stimulated antagonist mode; series mostly up to 92.4 µM. The method, boiled down:
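TSHR-HEK293 cells were plated and held 18 h at 37C/5% CO2, then given compound plus Ro20-1724 and stimulated with TSH at 1.5 ng/mL final. After 30 min at room temperature, cAMP was detected with cAMP-d2/anti-cAMP-cryptate (1 h) by fluorescence.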
Turning to `Cc1cccnc1`, the Potency entry is “inactive”.

Consider `CCCCCCCCCCCCc1ccccc1`, for which the Potency result is “inactive”.

For `CN(C)CCCN`, the Potency result is “inactive”.

Turning to `c1ccc2scnc2c1`, the Potency result is “inactive”.

Regarding `OCC(CO)(CBr)CBr`, the Potency entry is “inactive”.

`CCCCCCCCCC`: the Potency result was “inactive”.

For the compound `O=c1[nH]nnc2ccccc12`, the Potency result is “inactive”.

On to `COS(C)(=O)=O`, for which the Potency result is “inactive”.

Turning to `O=S1(=O)CC=CC1`, the Potency entry was “inactive”.

Take `CC1CCC(C(C)C)C(O)C1` (stereo not drawn): the Potency result was “inactive”.

On to `CCC(O)OC(O)CC` (stereo not drawn), for which the Potency result is “inactive”.

For `CCN(CC)c1ccc(C(=O)c2ccccc2C(=O)O)c(O)c1`, the Potency result was “inactive”.

Take `O=S(=O)(O)c1ccc2ccccc2c1`: the Potency entry is “inactive”.

`CCCCCCCCCCCCOCCO`: the Potency entry was “inactive”.

As to `Fc1ccc(Br)cc1`, the Potency entry is “inactive”.

As for `O=C(O)c1cc(C(=O)O)cc(S(=O)(=O)O)c1`, the Potency result is “inactive”.

Regarding `O=C(O)c1ccc(C(=O)O)cc1`, the Potency result is “inactive”.

For `c1ccc2c(c1)ccc1ccccc12`, the Potency result was “inactive”.

Take `CCCCCOC(C)=O`: the Potency entry was “inactive”.

With `Oc1cccc2ccccc12`, the Potency entry was “inactive”.

Regarding `C=C(C)C(=O)OCCOCCOCCOC(=O)C(=C)C`, the Potency result was “inactive”.

With `CCCCC(CC)COC(=O)CS` (stereo not drawn), the Potency result is “inactive”.

Regarding `CN(C)CCC(c1ccc(Cl)cc1)c1ccccn1` (stereo not drawn), the Potency result was “inactive”.

Regarding `CC(C)(N)CO`, the Potency result was “inactive”.

Turning to `CCc1cccc(C)c1N`, the Potency result was “inactive”.

Consider `O=C(Oc1ccccc1)c1ccccc1`, for which the Potency entry was “inactive”.

As for `CCCCC(CC)COC(=O)CCCCC(=O)OCC(CC)CCCC` (stereo not drawn), the Potency result is “inactive”.

On to `C=C(C)C(=O)O[C@H]1C[C@@H]2CC[C@@]1(C)C2(C)C`, for which the Potency result was “inactive”.

As for `O=C(O)CCCCCCCCCCC(=O)O`, the Potency result was “inactive”.

For the compound `Cc1cc(C)c(C)cc1C`, the Potency entry was “inactive”.

Turning to `O=C(CC(C(=O)OC1CCCCC1)S(=O)(=O)O)OC1CCCCC1` (stereo not drawn), the Potency result is “inactive”.

For `Cc1occc(=O)c1O`, the Potency result is “inactive”.

With `CC(=O)c1ccccc1`, the Potency result is “inactive”.

For the compound `CCCCCC/C(C=O)=C\c1ccccc1`, the Potency result was “inactive”.

System in another experiment: not listed separately
Kind of experiment: qHTS assay to identify small molecule agonists of the estrogen receptor alpha (ER-alpha) signaling pathway in the presence of an antagonist - cell viability counter screen (AID 1259386; active means well fitted cell-killing curve with a large enough effect in the repeat runs;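 further: cells exposed to compounds for 22 h at 37 °C before the viability read; nearly all actives have a fitted effect of over 30% in size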). The settings on record: VM7Luc4E2 viability, CellTiter-Fluor fluorescence, 22 h; series mostly up to 92.4 µM. Put shortly:
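Steps: 5-day stripped-FBS culture; seed and incubate 24hr; add ICI-182,780 (10.0nM final); pin 15-point compound titration; incubate 22hr at 37C; add CellTiter-Fluor at 21hr; read fluorescence.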
As to `Cc1cccnc1`, the Potency entry was “inactive”.

Take `CCCCCCCCCCCCc1ccccc1`: the Potency result is “inactive”.

`CN(C)CCCN`: the Potency entry is “inactive”.

Take `c1ccc2scnc2c1`: the Potency result was “inactive”.

Take `OCC(CO)(CBr)CBr`: the Potency entry is “inactive”.

`CCCCCCCCCC`: the Potency entry is “inactive”.

In the case of `CC1=C(C)S(=O)(=O)CCS1(=O)=O`, the Potency entry is “inactive”.

Consider `O=c1[nH]nnc2ccccc12`, for which the Potency result was “inactive”.

`COS(C)(=O)=O`: the Potency entry was “inactive”.

As to `O=S1(=O)CC=CC1`, the Potency entry is “inactive”.

Take `CC1CCC(C(C)C)C(O)C1` (stereo not drawn): the Potency result is “inactive”.

On to `CCC(O)OC(O)CC` (stereo not drawn), for which the Potency result is “inactive”.

Turning to `CCN(CC)c1ccc(C(=O)c2ccccc2C(=O)O)c(O)c1`, the Potency result is “inactive”.

As for `Cc1cccc(O)c1`, the Potency entry was “inactive”.

On to `O=S(=O)(O)c1ccc2ccccc2c1`, for which the Potency entry was “inactive”.

Turning to `CCCCCCCCCCCCOCCO`, the Potency result is “inactive”.

On to `Fc1ccc(Br)cc1`, for which the Potency entry is “inactive”.

Consider `O=C(O)c1cc(C(=O)O)cc(S(=O)(=O)O)c1`, for which the Potency entry is “inactive”.

`O=C(O)c1ccc(C(=O)O)cc1`: the Potency entry is “inactive”.

On to `c1ccc2c(c1)ccc1ccccc12`, for which the Potency entry is “inactive”.

Take `CCCCCOC(C)=O`: the Potency result is “inactive”.

Consider `CCCC(C)=O`, for which the Potency result was “inactive”.

`Oc1cccc2ccccc12`: the Potency result is “inactive”.

`C=C(C)C(=O)OCCOCCOCCOC(=O)C(=C)C`: the Potency result was “inactive”.

Take `CCCCC(CC)COC(=O)CS` (stereo not drawn): the Potency result was “inactive”.

Turning to `CN(C)CCC(c1ccc(Cl)cc1)c1ccccn1` (stereo not drawn), the Potency entry was “inactive”.

As for `CC(C)(N)CO`, the Potency entry is “inactive”.

Take `Nc1ccccc1[N+](=O)[O-]`: the Potency result is “inactive”.

With `CCc1cccc(C)c1N`, the Potency result was “inactive”.

For the compound `O=C(Oc1ccccc1)c1ccccc1`, the Potency result was “inactive”.

For the compound `CCCCC(CC)COC(=O)CCCCC(=O)OCC(CC)CCCC` (stereo not drawn), the Potency entry is “inactive”.

For the compound `C=C(C)C(=O)O[C@H]1C[C@@H]2CC[C@@]1(C)C2(C)C`, the Potency result was “inactive”.

Take `O=C(O)CCCCCCCCCCC(=O)O`: the Potency result is “inactive”.

For `Cc1cc(C)c(C)cc1C`, the Potency result was “inactive”.

For the compound `O=C(CC(C(=O)OC1CCCCC1)S(=O)(=O)O)OC1CCCCC1` (stereo not drawn), the Potency result is “inactive”.

`CCCCCCOCCO`: the Potency entry was “inactive”.

For the compound `Cc1occc(=O)c1O`, the Potency result was “inactive”.

With `CC(=O)c1ccccc1`, the Potency entry was “inactive”.

As for `CCCCCC/C(C=O)=C\c1ccccc1`, the Potency entry is “inactive”.

The record behind these values is PubChem BioAssay (Tox21).
